# According to the supplement of paper PMC3334620:
# Over roughly 33,000 sequences, “E-score (-0.5 to 0.5)” has its median near -0.054; the highest 2% begin near 0.35. The list comes from a sample in which the highest values are over-represented; it also holds similar and randomly drawn sequences.
# Molecular target: T1, Stb5 (UniProt P38699)
# T1 sequence: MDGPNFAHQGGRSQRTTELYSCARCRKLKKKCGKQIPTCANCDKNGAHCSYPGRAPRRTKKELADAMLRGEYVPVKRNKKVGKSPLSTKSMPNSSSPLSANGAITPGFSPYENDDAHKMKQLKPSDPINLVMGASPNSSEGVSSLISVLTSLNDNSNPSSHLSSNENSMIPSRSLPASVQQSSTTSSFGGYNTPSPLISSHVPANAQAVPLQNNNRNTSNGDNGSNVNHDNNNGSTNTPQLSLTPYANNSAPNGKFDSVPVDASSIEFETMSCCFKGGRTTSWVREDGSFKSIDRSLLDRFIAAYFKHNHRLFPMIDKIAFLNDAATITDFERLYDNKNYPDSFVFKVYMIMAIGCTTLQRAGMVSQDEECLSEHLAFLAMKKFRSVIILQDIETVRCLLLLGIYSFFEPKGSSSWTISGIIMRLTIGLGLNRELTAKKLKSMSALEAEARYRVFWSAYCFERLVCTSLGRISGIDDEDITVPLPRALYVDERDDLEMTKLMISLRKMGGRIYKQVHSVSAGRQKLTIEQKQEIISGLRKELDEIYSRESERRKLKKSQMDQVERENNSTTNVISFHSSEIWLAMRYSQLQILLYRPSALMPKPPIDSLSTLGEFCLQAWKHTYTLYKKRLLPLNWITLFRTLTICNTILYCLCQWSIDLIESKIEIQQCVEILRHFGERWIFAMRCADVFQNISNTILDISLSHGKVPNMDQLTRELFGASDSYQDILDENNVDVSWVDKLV
# Assay: PBM E-score (8-mer binding enrichment) (E-score (-0.5 to 0.5)); higher = stronger / more preferred TF binding
# Details: protein concentration: 200 nM; construct: GST-full length
# Method in brief: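 Universal all-10-mer Agilent arrays, double-stranded by primer extension on fresh or once-stripped slides, were probed with about 100-200 nM GST-tagged yeast transcription factors made by PURExpress. Fluorescent anti-GST detected bound protein, and masliner normalised the scans. E-scores from the Universal PBM Analysis Suite were given to each ungapped eight-base word pooled with its reverse complement.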
row,Sequence,PBM E-score
1,ATAAGTCC,0.443
2,GGGATATA,0.272
3,AGCCGATC,0.0924
4,ACGTACCC,0.0314
5,AGGTGTGA,0.00067
6,GACCCGAC,0.295
7,ACTGAAGC,-0.111
8,CCCGATGA,0.226
9,CGGTGCCA,0.414
10,AATTCCCG,0.363
11,CGGGTCTA,0.412
12,CTTCAGTC,-0.0437
13,AGAAAAGG,-0.103
14,CGCAGCAA,-0.192
15,ACGGGGCA,0.159
16,AGCGCCCG,0.198
17,AATCGGAG,0.263
18,AGTGCCTG,-0.17
19,TACCGACA,0.356
20,GTCTTCCA,-0.125
21,ACTAGCCC,0.15
22,ACCGGCGT,0.365
23,TACACCTA,-0.109
24,AGGGCAGG,-0.205
25,AGGAGACA,-0.131

row,Sequence,PBM E-score
1,CGCACCGC,0.352
2,AGCCGGCA,0.256
3,GCAAGCCC,0.117
4,CTCCACAG,-0.313
5,CGTGATAA,0.0332
6,ACGAGCGT,-0.163
7,GGGGCATA,0.083
8,AGCTTTTG,-0.139
9,AGCAGTTA,-0.194
10,CAGCGGCG,0.326
11,AAGACTAG,-0.389
12,AGAACTAA,0.0894
13,ATTCGCGG,0.171
14,AATGAATA,0.0406
15,GTCCGTTA,0.355
16,CAACACCG,0.408
17,ACGGTGCG,0.281
18,GGGCGCTA,0.0264
19,GGGGGTAA,0.248
20,CTTCGAGC,-0.0166
21,CGGATGTC,0.223
22,CGGCGCGC,0.275
23,AGGCGCTA,0.0525
24,ACTCTACG,-0.241
25,GGCTCCGA,0.0871

row,Sequence,PBM E-score
1,AGTCCGCA,0.323
2,ACTCTAAA,0.01
3,AGGGCCGG,0.271
4,TCTGAGCA,-0.254
5,CAGCGTAA,-0.168
6,GCTTGAAA,-0.11
7,AGCCCGGG,0.189
8,ACCTCCAG,-0.188
9,AGCCGATA,0.0102
10,ACCACCCT,-0.168
11,ACCGGCGC,0.336
12,ACCGACAT,0.322
13,AGTACCGA,0.439
14,GCGCTAGA,0.112
15,AGGCGGAA,0.131
16,TCAGTGAA,-0.111
17,GGCACCGA,0.351
18,CGGCGGAC,0.377
19,CGCTAAGC,0.0898
20,AGCATCGG,0.214
21,GTGAGCAA,-0.0477
22,AGTCCGGA,0.39
23,AGATCCAT,0.0463
24,ACGGTCAG,-0.0787
25,CCTCCATC,-0.18

row,Sequence,PBM E-score
1,GTCGGGGA,0.382
2,CGGACCAA,0.376
3,CTTGGCAC,-0.106
4,AGTCGGTA,0.36
5,AGGGCGAG,-0.295
6,ATTCCTTC,-0.0881
7,ACTAGACA,-0.184
8,GTCCTCTA,-0.159
9,GTCCACGA,-0.134
10,GTGGCACA,-0.325
11,CCCACCGG,0.303
12,AGAGTGAT,-0.258
13,ACGCCGAC,0.435
14,AAGCGGGG,0.296
15,CTCTTGAC,-0.182
16,CGCAGACA,-0.0673
17,AAGGTCCG,0.442
18,AGGCTCCG,0.246
19,ACCACAGA,-0.0655
20,CACATCTG,-0.103
21,GAATTAAC,-0.0887
22,AGCGGTAG,0.204
23,ATTGCCGC,0.351
24,GCTATTGA,0.168
25,GGGTACCA,-0.157

row,Sequence,PBM E-score
1,ATGCACTA,-0.0627
2,ATAAGCCC,0.406
3,TGGACTAA,-0.0846
4,GCAACTTA,-0.0671
5,GCACCGCC,0.377
6,AGGGGTAA,-0.249
7,ATATCGGA,0.166
8,AGGTACTA,0.16
9,CCCCCCCA,-0.263
10,CCCGGACC,0.185
11,ACTCTTTG,-0.24
12,ACCGACGA,0.354
13,CCTATAAG,-0.0382
14,CCATTGCG,0.116
15,GGAATAAC,0.177
16,CACCACCG,0.21
17,CCCACAGC,-0.146
18,ACTGCTTG,-0.185
19,CGGTTTAA,0.155
20,AGCGGGAA,0.357
21,GGGTCTCA,0.00241
22,TGGAAGAA,-0.0838
23,TACAACCA,-0.0508
24,ACACCGAT,0.447
25,ACTCCGAT,0.344

row,Sequence,PBM E-score
1,ATCGGGGA,0.307
2,ATCGCCTC,-0.271
3,ACCCCTAC,-0.171
4,ACCCCCTC,-0.265
5,GCTCCGGA,0.368
6,ACACCGAC,0.466
7,AAGTTCTG,-0.231
8,CCCTCAAC,-0.125
9,CAAAATCG,-0.0979
10,CGTAGTAC,0.0304
11,CTATCTCC,0.235
12,ACGGGCCT,0.376
13,ATACATTC,-0.228
14,AACTCCAT,0.144
15,AGCTCCGA,0.405
16,CCGCGGAG,0.298
17,CAGCAGGG,-0.0502
18,AGAACCAC,0.0238
19,TAAGCCCA,0.0396
20,ACGGTGTA,0.348
21,ACATTAGA,-0.214
22,AATCGGGC,0.209
23,ACCGCTCC,0.323
24,AGACCCCG,0.394
25,AAAAGCAT,-0.0942

row,Sequence,PBM E-score
1,ATGTCCGC,0.443
2,GGTGATCA,0.0514
3,TCACCGGA,0.343
4,AGCGGTCC,0.327
5,AATCCCGG,0.352
6,GAGTGGGC,0.0251
7,AGTCGAAT,-0.199
8,ACGGCAAG,-0.121
9,AGCACCTC,-0.163
10,AGGGCCTA,0.0959
11,CCCCCGAA,0.213
12,AACGACGG,0.242
13,CGCGGTCA,0.21
14,AACGGCGT,0.348
15,AGCGGTAA,0.34
16,ACCAGACA,-0.0752
17,CCTCTATA,-0.232
18,ATGCCGGC,0.301
19,AAAGACCA,-0.216
20,AATGACCT,-0.0215
21,GCTCCGCA,0.173
22,AACATCGC,0.0424
